Data reported in the supplement of paper PMC10981050.
Several values for one entry are separate records, joined by “and”; a condition that tells them apart may be missing. Equal entries are not always repeated. Structures can show the parent of a compound that is named as a salt.

Columns and labels:
Experiment in all cases: cell viability relative to vehicle control; higher = less cytotoxic
Conditions in all cases: 10 µM
[1] = tested on: K562
Method in brief: (§1)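 CRISPR-edited mutant clones and isogenic wild-type clones from four leukaemia lines were screened against Selleck bioactive, kinase and epigenetic probe libraries, with identity-inconsistent compounds excluded. Each compound was acoustically dispensed at a single 10 µM dose into 384-well plates holding 2000 cells in 50 µL medium per well. After 48 h the supernatant was removed and CellTiter-Glo luminescence was read. Viability was expressed as percent of the on-plate vehicle control and analysed in Genedata Screener.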

[2] = tested on: MARIMO
Method in brief: as §1

[3] = tested on: MOLM14
Method in brief: as §1

[4] = tested on: OCI-AML2
Method in brief: as §1

SMILES | cell viability ([1]; SRSF2 genotype: SRSF2 P95H/wt) | cell viability ([1]; SRSF2 genotype: SRSF2 wt/wt) | cell viability ([2]; SRSF2 genotype: SRSF2 P95H/wt) | cell viability ([2]; SRSF2 genotype: SRSF2 wt/wt) | cell viability ([3]; SRSF2 genotype: SRSF2 P95H/wt) | cell viability ([3]; SRSF2 genotype: SRSF2 wt/wt) | cell viability ([4]; SRSF2 genotype: P95H/wt) | cell viability ([4]; SRSF2 genotype: wt/wt)
Cc1ccc(CNc2ncnc3ccc(-c4ccc(CO)o4)cc23)o1 | 97.3% and 96.8% | 101% | 90% | 95.8% | 81.7% | 94.2% | 77.5% | 84.3%
Cc1nc(N(C)C(=O)Cc2ccc(-c3ccccn3)cc2)sc1S(N)(=O)=O [Pritelivir (BAY 57-1293)] | 99.6% and 99.5% | 92.1% | 103% | 112% | 108% | 103% | 98.5% | 95.7%
COC(=O)CCSCc1ccc(-c2onc(C)c2NC(=O)OC(C)c2ccccc2Cl)cc1 (stereo not given) | 94.7% and 94% | 94.3% | 87.3% | 97.7% | 90% | 94.7% | 82.3% | 100%
CCN(CC)c1ccc2cc(C(=O)O)c(=O)oc2c1 [7-(Diethylamino)coumarin-3-carboxylic acid] | 112% and 101% | 105% | 95.4% | 108% | 98% | 110% | 100% | 103%
OCc1cc([C@@H](O)CNCCCCCCOCCOCc2c(Cl)cccc2Cl)ccc1O [Vilanterol Trifenate] | 85% and 94.3% | 87% | 79.5% | 86.2% | 72.8% | 82.9% | 73.9% | 76.3%
C#C[C@]1(O)CC[C@H]2[C@@H]3CCC4=CC(=O)CC[C@@H]4[C@H]3C(=C)C[C@@]21CC [Etonogestrel] | 82.9% and 75.4% | 80.4% | 78.6% | 88.8% | 84.9% | 89.9% | 88% | 88.3%
Cc1nc2ccc(NC(=O)Nc3ccnc4cccnc34)cc2o1 | 99.3% and 105% | 98.3% | 96.4% | 89.9% | 104% | 107% | 88.2% | 96.4%
COCCOc1nc(-c2ccc(Cl)c(Cl)c2)n(-c2ccc(NC(=O)CCl)cc2)n1 [MI-2 (MALT1 inhibitor)] | 16% and 8.54% | 6.61% | 0.5% | 0.7% | 0.48% | 0.53% | 0.42% | 0.46%
C[C@]1(O)C[C@@H](O)[C@]2(O)C=CO[C@@H](O[C@H]3O[C@H](CO)[C@@H](O)[C@H](O)[C@H]3O)[C@@H]21 [Harpagide] | 105% and 99.4% | 101% | 106% | 98.7% | 106% | 103% | 97.6% | 103%
CC(C)C[C@H](NC(=O)CNC(=O)c1cc(Cl)ccc1Cl)B1OC(=O)CC(CC(=O)O)(C(=O)O)O1 (stereo not given in full) [Ixazomib Citrate (MLN9708)] | 2.32% and 2.83% | 4.01% | 0.72% | 2.45% | 0.35% | 0.36% | 0.42% | 1.49%
O=C(Nc1ccc(Br)cc1)c1ccc(Br)c(S(=O)(=O)NCc2ccccc2)c1 | 83.5% and 88.7% | 86.8% | 88.5% | 93.7% | 96.9% | 96% | 76.2% | 76%
CC1=C(C/C=C(\C)CCC[C@H](C)CCC[C@H](C)CCCC(C)C)C(=O)c2ccccc2C1=O [Vitamin K1] | 101% and 88.9% | 93.7% | 92.4% | 107% | 88.2% | 98% | 90.7% | 106%
Cc1[nH]c(/C=C2\C(=O)Nc3ccc(F)cc32)c(C)c1C(=O)NCCN1CCCC1 [Toceranib phosphate] | 97.4% and 103% | 94.5% | 64% | 53.4% | 5.66% | 7.09% | 11.6% | 19.6%
Clc1ccc(COC(Cn2ccnc2)c2ccc(Cl)cc2Cl)cc1 (stereo not given) [Econazole nitrate (Spectazole)] | 67.2% and 76.7% | 70.1% | 64.3% | 71% | 58.2% | 73% | 57.8% | 52.4%
CCCCCCCCCC[C@H](C(=O)O)[C@]1(C(=O)O)CCC(=O)O1 [Spiculisporic Acid] | 107% and 103% | 103% | 104% | 107% | 98.8% | 110% | 95.5% | 103%
CC(C)C(NC(=O)c1ccc2ccccc2n1)C(=O)NC(CC(=O)O)C(=O)COc1c(F)cccc1F (stereo not given) | 104% and 106% | 97.3% | 100% | 110% | 104% | 99.8% | 100% | 101%
Cn1nccc1Nc1nccc(-c2cc3c(s2)C(C)(C)N(CCN2CCOCC2)C3=O)n1 | 77.8% and 81.6% | 76.5% | 39.5% | 40.1% | 42.6% | 37% | 38.6% | 43.2%
Nc1nc2cc(-c3ccc4ncc(C(=O)N5CCOCC5)n4c3)ccc2o1 [Serabelisib (INK-1117,MLN-1117,TAK-117)] | 92.2% and 98.4% | 84.2% | 64.5% | 72.4% | 57.7% | 65.2% | 53% | 65.4%
Cc1nc(Nc2ccc(F)cc2)nc(N2CCc3ccccc3C2C)c1C (stereo not given) [Revaprazan Hydrochloride] | 66.5% and 73.7% | 68.7% | 67.6% | 56.4% | 63.3% | 72.5% | 75% | 67.2%
CN(N=O)C(=O)NC1C(O)OC(CO)C(O)C1O (stereo not given) [Streptozotocin (STZ)] | 103% | 105% | 98.3% | 104% | 97.2% | 103% | 100% | 107%

SMILES | cell viability ([1]; SRSF2 genotype: SRSF2 P95H/wt) | cell viability ([1]; SRSF2 genotype: SRSF2 wt/wt) | cell viability ([2]; SRSF2 genotype: SRSF2 P95H/wt) | cell viability ([2]; SRSF2 genotype: SRSF2 wt/wt) | cell viability ([3]; SRSF2 genotype: SRSF2 P95H/wt) | cell viability ([3]; SRSF2 genotype: SRSF2 wt/wt) | cell viability ([4]; SRSF2 genotype: P95H/wt) | cell viability ([4]; SRSF2 genotype: wt/wt)
CC[C@@H]1[C@H]2CCCCN3[C@H]2[C@H](C[C@H]3[C@@H]2C[C@H](C)C(=O)O2)[C@@H]2[C@H]1OC(=O)[C@H]2C [Tuberostemonine] | 84.4% and 95% | 88.8% | 83.6% | 89.3% | 64% | 97.8% | 107% | 100%
CC(C)C[C@H](NC(=O)[C@H](Cc1ccccc1)NC(=O)c1cnccn1)B(O)O [Bortezomib (Velcade)] | 1.99% and 2.21% | 1.46% | 0.39% | 0.93% | 0.29% | 0.31% | 0.19% | 0.25%
NC(=O)N1CCC(CC(=O)N2CCC([C@H]3c4ncc(Br)cc4CCc4cc(Cl)cc(Br)c43)CC2)CC1 | 49.1% and 62.3% | 52.4% | 44.8% | 45.7% | 37.4% | 35.7% | 38% | 32%
OCCOc1ccc(/C(=C(/CCCl)c2ccccc2)c2ccccc2)cc1 [Ospemifene] | 101% and 99.5% | 96.5% | 105% | 109% | 79.3% | 99.9% | 88.2% | 96.3%
CC(C)=CCC[C@](C)(O)[C@H]1CC[C@]2(C)[C@@H]1[C@H](O)C[C@@H]1[C@@]3(C)CC[C@H](O[C@@H]4O[C@H](CO)[C@@H](O)[C@H](O)[C@H]4O[C@@H]4O[C@H](CO)[C@@H](O)[C@H](O)[C@H]4O)C(C)(C)[C@@H]3CC[C@]12C [20S-Ginsenoside Rg3] | 107% and 97.7% | 101% | 108% | 108% | 101% | 102% | 105% | 104%
C[C@H](C[C@H](O)[C@@H](O)C(C)(C)O)C1=C2C[C@H](O)[C@H]3[C@@]4(C)CCC(=O)C(C)(C)[C@@H]4CC[C@]3(C)[C@@]2(C)CC1 [Alisol A] | 85.4% and 85.1% | 89.8% | 86.9% | 79.1% | 98.4% | 96.2% | 84.9% | 83.5%
C[C@H]1[C@H](C)CC[C@]2(C(=O)O[C@@H]3O[C@H](CO[C@@H]4O[C@H](CO)[C@@H](O[C@@H]5O[C@H](C)[C@H](O)[C@@H](O)[C@H]5O)[C@H](O)[C@H]4O)[C@@H](O)[C@H](O)[C@H]3O)CC[C@]3(C)C(=CC[C@@H]4[C@@]5(C)C[C@@H](O)[C@H](O)[C@@](C)(CO)[C@@H]5CC[C@]43C)[C@H]12 [Asiaticoside] | 102% and 105% | 101% | 103% | 99.2% | 103% | 103% | 98.7% | 106%
O=C(/C=C/c1ccc(O)c(O)c1)O[C@@H]1C[C@](O)(C(=O)O)C[C@@H](O)[C@H]1O [Chlorogenic acid] | 102% and 109% | 99.4% | 99.4% | 108% | 104% | 102% | 99% | 102%
Cc1cc(Nc2cc(N3CCN(C)CC3)nc(/C=C/c3ccccc3)n2)n[nH]1 | 19.4% and 23.7% | 18.3% | 36% | 26.5% | 2.58% | 5.88% | 6.21% | 14.9%
Cc1cnc(C(=O)N[C@H]2CCCCC/C=C\[C@@H]3C[C@@]3(C(=O)NS(=O)(=O)C3CC3)NC(=O)[C@@H]3C[C@@H](Oc4nc5ccccc5c5ccccc45)CN3C2=O)cn1 [Paritaprevir(ABT-450)] | 98.7% and 91.6% | 91.4% | 106% | 119% | 97.8% | 100% | 115% | 114%
CC(=O)OCC1=C[C@@H]2OC(=O)C3=CO[C@@H](O[C@@H]4O[C@H](CO)[C@@H](O)[C@H](O)[C@H]4O)[C@H]1[C@@H]32 [Asperulosid] | 83.4% and 85.5% | 85.5% | 85.2% | 94.3% | 85% | 88% | 88.5% | 113%
Cc1ccc(S(=O)(=O)c2ccc([N+](=O)[O-])o2)cc1 | 0.16% and 0.25% | 0.18% | 0.21% | 0.25% | 0.19% | 0.2% | 0.21% | 0.26%
Cc1cc(Nc2ncnc3ccc(NC4=NC(C)(C)CO4)cc23)ccc1Oc1ccn2ncnc2c1 | 87.4% and 89.8% | 91.5% | 82.5% | 102% | 88.2% | 97.2% | 64.9% | 73.7%
c1ccc(Cn2c(-c3ccc(OCC(C4CCNCC4)n4c(-c5ccccc5)nc5ccccc54)cc3)nc3ccccc32)cc1 (stereo not given) [Deltarasin] | 0.43% and 0.39% | 0.44% | 0.34% | 0.33% | 0.28% | 0.28% | 0.24% | 0.3%
COc1ccc(Cl)cc1C(=O)NCCc1ccc(S(=O)(=O)NC(=O)NC2CCCCC2)cc1 [Glyburide (Glibenclamide)] | 107% and 98.6% | 110% | 106% | 120% | 108% | 103% | 98.8% | 104%
Cc1csc(-c2nnc(Nc3ccc(Oc4ncccc4-c4ccnc(N)n4)cc3)c3ccccc23)c1 | 67.2% and 86.6% | 81.4% | 91.6% | 77.7% | 53.3% | 30.5% | 38.5% | 33.4%
CC(=O)N1CCN(c2ccc(OCC3COC(Cn4ccnc4)(c4ccc(Cl)cc4Cl)O3)cc2)CC1 (stereo not given) [Ketoconazole] | 56.2% and 70.5% | 62.4% | 34.9% | 26.1% | 40.9% | 26.2% | 32% | 30.8%
CC(=O)OCC1=C(C(=O)O)N2C(=O)[C@@H](NC(=O)CSc3ccncc3)[C@H]2SC1 [cephapirin sodium] | 102% and 105% | 105% | 106% | 107% | 99.5% | 105% | 117% | 101%
CC(=O)N1c2ccc(-c3ccc(C(=O)O)cc3)cc2[C@H](Nc2ccc(Cl)cc2)C[C@@H]1C | 59.6% and 63.6% | 74.7% | 23.6% | 28.7% | 16.3% | 14.4% | 7.87% | 17.8%
Cn1nnc(-c2ccc(-c3ccc(N4C[C@H](COP(=O)(O)O)OC4=O)cc3F)cn2)n1 [Tedizolid Phosphate] | 81.5% and 82.6% | 84.9% | 88.8% | 94.5% | 91.8% | 92.3% | 82.3% | 87.8%
